Screening results as filed in PubChem.
HCV inh = blocks hepatitis C virus; Huh7.5.1 HCVcc-Cre infection, luciferase reporter, 44 h; Potency, µM (highest dose often 41.8 µM), without a hit: top-dose activity change, negative = inhibition, most hits filed as inhibitors; 340,000 tested, 3.4% active; AID 651820; active means well fitted inhibition curve with a large enough effect; inconclusive means small, poorly fitted or top-dose-only effect, or another doubt; inactive means no such curve, though single readings can be large or run the other way; further: potency means the concentration at half of the fitted maximal effect
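A cell-based infection assay in which seeded cells (1,000 per well) receive test compound after 4 h, are inoculated with HCVcc-Cre at approximately 0.5 moi, and are incubated 44 h before luminescence detection.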
Vaccinia Venus = vaccinia inhibition (Venus reporter). Vaccinia virus Venus reporter expression, fluorescence. Potency, µM (highest dose often 36.5 µM), without a hit: at the top dose activity change, negative = inhibition, hits mostly inhibitors. 330,000 tested, 0.46% active. AID 720580; calls by dose curve; tested in A549 cells; further: potency means the concentration at half of the fitted maximal effect; nearly all actives have a fitted effect of over 30% in size
VACV mCherry inh = inhibitors of vaccinia virus infection (mCherry reporter signal) | Vaccinia virus mCherry reporter infection, fluorescence | Potency, µM (series often up to 36.5 µM), without a hit: top-dose activity change, negative = inhibition, most hits filed as inhibitors | 310,000 tested, 0.63% active; calls by dose curve; tested in A549 cells; further: potency means the concentration at half of the fitted maximal effect; nearly all actives have a fitted effect of over 35% in size
MARV entry inh = blocks Marburg virus binding to or entry into cells; Marburg virus pseudotyped entry inhibition, cell reporter; Potency, µM (doses to about 37.8 µM), inactives show at the highest dose activity change, negative = inhibition, most hits filed as inhibitors; 300,000 tested, 1.8% active; AID 540276; calls by dose curve; tested in HEK293 cells; further: potency means the concentration at half of the fitted maximal effect
HCMV antiviral = human cytomegalovirus inhibition; AID 1259415; HFF cells, HCMV-luciferase reporter, 72 h; hits give low values; activity change, negative = inhibition, % at 57.5 µM; 410,000 tested, 4.5% active; in the data active means activity change below about -60%; inconclusive means no clear call, values can overlap the other calls; inactive means above about -39%
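Cell-based, HFFs, 1000 cells/well, 16 h 37C; cpds in DMSO + HCMV-luc, MOI 1 PFU/cell; 72 h 37C; OneGlo luminescence after 5 min RT; norm. to buffer vs Salinomycin 10uM.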
LASV entry inh = blocks Lassa virus binding to or entry into cells. AID 540256. Lassa virus pseudotype entry inhibition, cell reporter. Potency, µM (top dose mostly 37.9 µM), without a hit: at the highest dose activity change, negative = inhibition, most hits filed as inhibitors. 300,000 tested, 1.2% active; calls by dose curve; tested in HEK293 cells; further: potency means the concentration at half of the fitted maximal effect; nearly all actives have a fitted effect of over 50% in size
Numbers without * were called inactive; ! = not active in a repeat; [ ] = another dose, or the depositor's remark. A selection: hits, their analogues and other compounds. The true share with any hit is near 7.8%. On the % scale 0 is the no-effect control and ±100 the full control effect.

Results for COC(=O)CC=C1c2ccc(OC)cc2[C@@H](OC)[C@@H]1C ?
MARV entry inh: 4%[14.2 µM]; LASV entry inh: inconclusive

How did CCOC(=O)c1c(-c2ccccc2)c2cc(OC)ccc2n1CCCN(C)C do in these assays?
HCV inh: 14µM*; HCMV antiviral: 7

How did CCN(Cc1ccncc1)C(=O)CC1C(=O)NCCN1Cc1ccc(F)c(F)c1 (stereo not drawn) do in these assays?
HCV inh: 0%; HCMV antiviral: -78*

How did O=C(Nc1ccc(N2CCOCC2)cc1)c1ccc([N+](=O)[O-])o1 do in these assays?
HCV inh: inconclusive; Vaccinia Venus: inconclusive; VACV mCherry inh: 11µM*; MARV entry inh: inconclusive; HCMV antiviral: -103*; LASV entry inh: -28%[46.1 µM]

How did Cc1ccc(-n2nnnc2SCc2nnc(-c3ccccc3Br)o2)c(C)c1 do in these assays?
HCV inh: inconclusive; Vaccinia Venus: -20%; VACV mCherry inh: -14%; MARV entry inh: inconclusive; HCMV antiviral: -64*; LASV entry inh: inconclusive

What do the screens show for `CCOc1cccc(C2c3[nH]c4ccccc4c3CCN2C(=O)CCC2CCCC2)c1` (stereo not drawn)?
Vaccinia Venus: -5%; VACV mCherry inh: -3%; HCMV antiviral: -17; LASV entry inh: inconclusive

What do the screens show for `CCCOc1ccc(C(=O)NNC(=S)NC(=O)CC)cc1`?
HCV inh: inconclusive; MARV entry inh: inconclusive; HCMV antiviral: -62*; LASV entry inh: 15µM*

How did Cc1ncc2c(c1CNC(=O)c1cncs1)CCN(C(=O)c1cccc(-c3cccc(F)c3)c1)C2 do in these assays?
Vaccinia Venus: 0%; VACV mCherry inh: inactive

Results for CC1CCCCN1CCCNC(=O)c1cc(Sc2cccc(Cl)c2)nc2ccccc12 (stereo not drawn) ?
Vaccinia Venus: -26%; VACV mCherry inh: -3%; HCMV antiviral: inconclusive; LASV entry inh: -9%[46.1 µM]

What do the screens show for `CCOc1ccccc1/C=N/Nc1ccnc(=O)[nH]1`?
HCV inh: 11µM*; Vaccinia Venus: -21%; VACV mCherry inh: -7%; MARV entry inh: inconclusive; HCMV antiviral: -99*; LASV entry inh: inconclusive

How did O=C(CCc1cn(Cc2ccccc2Cl)c2ccccc12)NC1CCCCC1 do in these assays?
Vaccinia Venus: -11%; VACV mCherry inh: -14%; HCMV antiviral: -72*; LASV entry inh: -29%[46.1 µM]

What do the screens show for `O=C(C1CCCO1)N1CCN(C(=S)Nc2ccc(Cl)cc2)CC1` (stereo not drawn)?
HCV inh: 6%; Vaccinia Venus: -17%; VACV mCherry inh: inactive; MARV entry inh: inconclusive; HCMV antiviral: -12; LASV entry inh: -10%

Results for CC(=O)/C=C/c1ccc2ccccc2n1 ?
HCV inh: inconclusive; Vaccinia Venus: inconclusive; MARV entry inh: inconclusive; HCMV antiviral: -84*; LASV entry inh: inconclusive

What do the screens show for `COc1cccc(CNC(=O)c2cnc3sc(N4CCCC4)nn3c2=O)c1OC`?
Vaccinia Venus: -19%; VACV mCherry inh: inactive; HCMV antiviral: -20; LASV entry inh: 13%[46.1 µM]

Results for Cc1cc(C)n2nc(C(=O)OCC(=O)NC(=O)c3ccccc3)nc2n1 ?
HCV inh: 3%; Vaccinia Venus: -5%; VACV mCherry inh: -14%; MARV entry inh: 0%[46.1 µM]; HCMV antiviral: -5; LASV entry inh: -10%

How did CCc1c(C(=O)Nc2ccc(S(=O)(=O)N3CCOCC3)cc2)csc1C do in these assays?
HCV inh: 10µM*; Vaccinia Venus: -14%; VACV mCherry inh: -7%; MARV entry inh: 6%; HCMV antiviral: 11; LASV entry inh: -21%

Results for Cc1nc2ccc(C(=O)NCC3CCC4(CCN(Cc5cccnc5)CC4)O3)cc2nc1C (stereo not drawn) ?
Vaccinia Venus: 4%; VACV mCherry inh: -11%

What do the screens show for `CCCOc1ccc(C(=O)NC(=S)NCc2cccnc2)cc1`?
HCV inh: inconclusive; Vaccinia Venus: -22%; VACV mCherry inh: -16%; MARV entry inh: 0%; HCMV antiviral: -65*; LASV entry inh: -17%

How did CC(C)COc1cccc(C(=O)Nc2ccc(N3CCOCC3)cc2N2CCOCC2)c1 do in these assays?
HCV inh: 7.9µM*; Vaccinia Venus: -10%; VACV mCherry inh: -13%; MARV entry inh: inconclusive; HCMV antiviral: inconclusive; LASV entry inh: -11%

What do the screens show for `CCCc1cc(-c2nc(N)ncc2-c2ccc3c(c2)OCCCO3)c(O)cc1OC`?
HCV inh: inconclusive; Vaccinia Venus: 13µM*; VACV mCherry inh: inconclusive; MARV entry inh: inconclusive; HCMV antiviral: inconclusive; LASV entry inh: inconclusive

How did CCOC1=CC(=O)N(CCC(=O)NCc2ccc(C)cc2)C1 do in these assays?
HCMV antiviral: 2

How did O=C(Oc1c(Cl)cc(Cl)c2cccnc12)N1CCOCC1 do in these assays?
HCV inh: 0%; MARV entry inh: inconclusive; HCMV antiviral: -17; LASV entry inh: inconclusive

Results for c1cnc(OCCN2CC2)cn1 ?
HCV inh: 25%; Vaccinia Venus: -12%; VACV mCherry inh: -14%; MARV entry inh: 12%; HCMV antiviral: -21; LASV entry inh: -5%

Results for Cc1cc(C)n2nc(C(=O)NC(c3ccccc3)c3ccccc3)nc2n1 ?
HCV inh: inconclusive; Vaccinia Venus: 10%; VACV mCherry inh: -8%; MARV entry inh: inconclusive; HCMV antiviral: -74*; LASV entry inh: inconclusive

Results for N#Cc1ccc(NC(=O)COC(=O)C2Cc3ccccc3CN2C(=O)c2ccccc2)cc1 (stereo not drawn) ?
HCV inh: 10µM*; Vaccinia Venus: -3%; VACV mCherry inh: -5%; MARV entry inh: inconclusive; HCMV antiviral: -5; LASV entry inh: 9%

How did COc1cc(Cl)ccc1NC(=S)N(CCCN1CCOCC1)Cc1cn(C)c2ccccc12 do in these assays?
HCV inh: inconclusive; Vaccinia Venus: -17%; VACV mCherry inh: inconclusive; MARV entry inh: inconclusive; HCMV antiviral: -92*; LASV entry inh: inconclusive

What do the screens show for `CCc1ccc2[nH]c(=O)c(CN(Cc3cccs3)Cc3nnnn3Cc3ccccc3)cc2c1`?
Vaccinia Venus: -30%; VACV mCherry inh: -12%

What do the screens show for `Cc1cc(C)n2nc(C(=O)OCC(=O)NNC(=O)c3ccccc3)nc2n1`?
HCV inh: 0%; HCMV antiviral: -61*
